Measurements: PubChem BioAssay (Tox21)
Several values for one entry are separate records, joined by “and”; a condition that tells them apart may be missing. Equal values may be shown once. Results filed as inconclusive are left out. Entries that show only a call come without a potency. Activity calls are given as the source filed them. The call rests on the fitted dose curve; in most records, active means well fitted activation curve with a large enough effect in the repeat runs; inconclusive means weak or mixed curves; inactive means no such curve, though single readings can be large or run the other way.

Assay: qHTS assay for small molecules that induce genotoxicity in human embryonic kidney cells expressing luciferase-tagged ATAD5 (AID 651632); further: nearly all actives have a fitted effect of over 15% in size
Conditions: HEK293T ATAD5-luciferase induction, 16 h; series mostly up to 83.3 µM
Description: U.S. Tox21 Program National Center for Advancing Translational Sciences [NCATS] NIH Chemical Genomics Center [NCGC] U.S. Environmental Protection Agency [EPA] National Institutes of Environmental Health Sciences [NIEHS] National Toxicology Program [NTP] U.S. Food and Drug Administration [FDA] Tox21 Assay Overview: As cancer cells divide rapidly and during every cell division they need to duplicate their genome by DNA replication. The failure to do so results in the cancer cell death. Based on this concept, many chemotherapeutic agents were developed but have limitations such as low efficacy and severe side effects etc. A new cell based assay was developed to find the compounds that effectively block DNA replication either by directly damaging DNA or by inhibiting other cellular mechanisms. Enhanced Level of Genome Instability Gene 1 (ELG1; human ATAD5) protein levels increase in response to various types of DNA damage. Using a luciferase reporter-gene tagged with ATAD5, a cell-based assay [developed by Kyungjae Myung, NHGRI, NIH] was used to measure the induction of ATAD5 in human embryonic kidney cells (HEK293T). So, increase in luciferase activity can be used to identify the compounds that cause genetic stress.
Tox21 Assay Protocol Summary: For genotoxicity screening, 2,000 cells in 5 uL/well were dispensed into white, solid-bottom 1536-well plates using a Multidrop Combi (Thermo Scientific) dispenser. Following transfer of 23 nL compound or DMSO vehicle by a pin tool, the plates were incubated 16 hr at 37C and 5% CO2. 5 ul Amplite (AAT Bioquest, Inc.) was then added to each plate and following 30 min incubation at room temperature, luciferase activity was quantified on a ViewLux CCD-based plate reader.
Potency means the concentration at half of the fitted maximal effect.

Row | SMILES | Potency
1 | c1ccc2c(c1)Nc1ccccc1S2 | inactive
2 | CS(=O)(=O)NC(=O)c1cc(Oc2ccc(C(F)(F)F)cc2Cl)ccc1[N+](=O)[O-] | inactive
3 | C=CC(=O)OCC(CC)(COC(=O)C=C)COC(=O)C=C | 7.04 µM (active)
4 | CN(C)c1nc(=O)n(C2CCCCC2)c(=O)n1C | inactive
5 | CCC[CH2][Sn]([Cl])([Cl])[CH2]CCC | inactive
6 | Clc1cccc(C(Cl)(Cl)Cl)n1 | inactive
7 | CCCCSP(=O)(SCCCC)SCCCC | inactive
8 | CCNCC | inactive
9 | O=NN(c1ccccc1)c1ccccc1 | inactive
10 | OC(c1ccc(Cl)cc1)(c1cncnc1)c1ccccc1Cl (stereo not given) | inactive
11 | C[N+](C)(C)C | inactive
12 | C[N+](C)(C)CC(=O)[O-] | inactive
13 | Nc1ccc([N+](=O)[O-])cc1N | inactive
14 | Nc1ccc2ccccc2c1 | inactive
15 | CC1(C)C(C(=O)OC(C#N)c2cccc(Oc3ccccc3)c2)C1(C)C (stereo not given) | inactive
16 | O=C(O)c1nn(Cc2ccc(Cl)cc2Cl)c2ccccc12 | inactive
17 | Nc1ncn[nH]1 | inactive
18 | CCOS(=O)(=O)OCC | inactive
19 | CCC[CH2][Sn]([Cl])([CH2]CCC)[CH2]CCC | inactive
20 | CC(C)Nc1ccc(Nc2ccccc2)cc1 | inactive

Row | SMILES | Potency
21 | Cc1cc(Cl)ccc1N=CN(C)C | inactive
22 | COP(=S)(OC)Oc1ccc(Sc2ccc(OP(=S)(OC)OC)cc2)cc1 | inactive
23 | N#Cc1c(Cl)c(Cl)c(Cl)c(C#N)c1Cl | 424 nM (active) and 864 nM (active)
24 | C[N+](C)(C)CC(=O)O | inactive
25 | C=C(C)C#N | inactive
26 | NC(=O)CN1CCCC1=O | inactive
27 | CCCCOCCOC(C)=O | inactive
28 | O=[N+]([O-])c1ccc(Nc2ccccc2)cc1 | inactive
29 | CSc1nc(NC(C)C)nc(NC(C)C)n1 | inactive
30 | O=C1Nc2ccc(Cl)cc2C(c2ccccc2)=NC1O (stereo not given) | inactive
31 | COP(=O)(NC(C)=O)SC (stereo not given) | inactive
32 | N#CCCCCC#N | inactive
33 | CCNc1nc(Cl)nc(NC(C)(C)C#N)n1 | inactive
34 | N#CC(c1ccccc1)c1ccccc1 | inactive
35 | CCCCC(C#N)(Cn1cncn1)c1ccc(Cl)cc1 (stereo not given) | inactive
36 | Cn1c(-c2ccccc2)cc(-c2ccccc2)[n+]1C | inactive
37 | Cc1ccc(N=CN(C)C=Nc2ccc(C)cc2C)c(C)c1 | inactive
38 | [CH3][Sn]([Cl])([Cl])[Cl] | inactive
39 | CC[n+]1c(-c2ccccc2)c2cc(N)ccc2c2ccc(N)cc21 | inactive
40 | CCOC(=O)c1ccccc1N | inactive
